PAFAH2 FP inh: inhibitors of human PAFAH2; inhibition, % at 3.39 µM; Q99487; recombinant PAFAH2, FP-rhodamine activity probe, fluorescence polarization; 0.99% of 340,000 active; AID 492956;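 active means inhibition above the mean over all tested compounds plus 3 SD, cut at about 30% in these data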;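 further: inhibitors block probe labeling of enzyme so polarization drops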
ZTA counter: ZTA (EBV) inhibition in EBNA-1 counter-screen; inhibition, % at 11 µM; P03206; AID 2234; ZTA-DNA binding, fluorescence polarization; 0.15% of 320,000 active; in the data active means inhibition above about 33%
Target sequence (P03206 whole entry, looked up): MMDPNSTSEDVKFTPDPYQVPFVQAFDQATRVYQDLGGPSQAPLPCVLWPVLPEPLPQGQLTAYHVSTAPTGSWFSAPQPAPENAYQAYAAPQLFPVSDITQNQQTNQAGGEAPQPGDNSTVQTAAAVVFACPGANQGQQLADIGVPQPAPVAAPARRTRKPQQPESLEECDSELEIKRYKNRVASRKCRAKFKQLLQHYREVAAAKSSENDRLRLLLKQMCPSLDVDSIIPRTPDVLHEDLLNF
PAFAH1B2 inh: PAFAH1B2 (human) inhibition | AID 492953 | 1.2% of 340,000 active | recombinant PAFAH1B2, FP-rhodamine activity probe, fluorescence polarization | inhibition, % at 3.39 µM;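 active means inhibition above the mean of all tested compounds plus 3 SD, cut at about 24% in these data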
rCAG RNA binder: binds r(CAG) RNA repeats | 1.3% of 370,000 active | inhibition, % at 3 µM | AID 651821 | r(CAG) RNA repeat, TO-PRO-1 dye displacement fluorescence;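 active means inhibition above the plate cutoff, the mean of all test compounds on that plate plus 3 SD, cut at about 35% in these data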;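 further: higher means more dye released from RNA so lower well fluorescence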
PAFAH1B3 FP inh: PAFAH1B3 (human) inhibition; Q15102; recombinant PAFAH1B3, FP-rhodamine probe, fluorescence polarization; inhibition, % at 3.39 µM; 0.28% of 340,000 active;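 active means inhibition above the screen-wide average of all tested compounds plus 3 SD, cut at about 25% in these data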
Target sequence (Q15102 whole entry, looked up): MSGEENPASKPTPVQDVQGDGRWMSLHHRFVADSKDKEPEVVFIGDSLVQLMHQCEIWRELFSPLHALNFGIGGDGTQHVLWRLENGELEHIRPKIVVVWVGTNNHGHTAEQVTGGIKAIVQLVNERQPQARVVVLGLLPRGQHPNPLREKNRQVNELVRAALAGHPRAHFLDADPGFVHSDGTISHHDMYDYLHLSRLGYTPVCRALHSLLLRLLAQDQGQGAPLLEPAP
EBNA-1 inh: blocks EBNA-1 binding to DNA. EBNA-1 DNA binding, fluorescence polarization. inhibition, % at 14.8 µM. 0.34% of 300,000 active. AID 1950; in the data active means inhibition above about 28%
EBNA-1 inh conf: EBNA-1 (EBV) inhibition, confirmation. Recombinant EBNA-1 DBD, Cy5-DNA fluorescence polarization. AID 2292. 35% of 830 active. shares compounds with EBNA-1 inh. inhibition, % at 14.8 µM;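 active means mean inhibition across replicates above a set limit taken from the earlier primary screen, cut at about 28% in these data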
ZTA DNA inh trip: ZTA (EBV) inhibition, triplicate counter-screen. shares compounds with EBNA-1 inh. Zta-ZRE DNA binding, Cy5 fluorescence polarization. inhibition, % at 11.1 µM. 830 tested, under 10 active. AID 2328;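 active means mean inhibition over triplicates above a set limit taken from the primary EBNA-1 screen, cut at about 37% in these data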;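 further: purified full length Zta protein with Cy5 labeled ZRE DNA probe; inhibitors lower polarization by freeing the labeled DNA probe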
Of the large screens only hits and unclear results are named; the others gave an inactive call (follow-up assays come after a bar, where shown). An excerpt weighted towards active compounds, which were near 2.9% of everything screened.

COc1ccc2c(c1)CN1C(=O)N(CCc3ccccc3)S(=O)(=O)CC21 (stereo unspecified)	none (no result: PAFAH2 FP inh, ZTA counter, PAFAH1B2 inh, PAFAH1B3 FP inh, EBNA-1 inh)
O=C(Cn1c(O)c(/C=C2\C=Nc3ccc(Br)cc32)sc1=O)N1CCCC1	EBNA-1 inh 29 | EBNA-1 inh conf inactive | ZTA DNA inh trip inactive
COc1ccc(NC(=O)c2cc(-c3cc(Cl)ccc3O)n[nH]2)c(OC)c1	EBNA-1 inh 33 | EBNA-1 inh conf inactive | ZTA DNA inh trip inactive
COC(=O)c1ccccc1S(=O)(=O)N1CCC(C(=O)NCCC2=CCCCC2)CC1	none (no result: EBNA-1 inh)
O=C(Cn1nnc(-c2ccccc2)c1COc1ccc2ccccc2c1)NCC1CC1	none (no result: PAFAH2 FP inh, ZTA counter, PAFAH1B2 inh, PAFAH1B3 FP inh, EBNA-1 inh)
CCOC(=O)C1=C(C)N(c2ccccc2)C(=O)/C1=C\c1ccc(O)c(OC)c1	none
Cc1ccc(C)c(N(CC(=O)Nc2ccc(-c3nc4ccc(C)cc4s3)cc2)S(C)(=O)=O)c1	EBNA-1 inh 36 | EBNA-1 inh conf inactive | ZTA DNA inh trip inactive
Cc1ccc(S(=O)(=O)N2CCN3CCCC3C2)cc1 (stereo unspecified)	none
CCN1C(=O)c2cccc3c(S(=O)(=O)Nc4ccc(OC)cc4OC)ccc1c23	EBNA-1 inh 32 | EBNA-1 inh conf inactive | ZTA DNA inh trip inactive
CCc1nn(-c2ccccc2)c(=S)c2ccccc12	EBNA-1 inh 35 | EBNA-1 inh conf inactive | ZTA DNA inh trip inactive
CCCCCCN1CCS(=O)(=O)N(Cc2ccc(Cl)cc2)C(C(=O)OC)C1 (stereo unspecified)	none (no result: PAFAH2 FP inh, ZTA counter, PAFAH1B2 inh, PAFAH1B3 FP inh, EBNA-1 inh)
O=c1[nH]cc(S(=O)(=O)N2CCN(c3cccc(C(F)(F)F)c3)CC2)c(=O)[nH]1	EBNA-1 inh 31 | EBNA-1 inh conf inactive | ZTA DNA inh trip inactive
CCOC(=O)c1cc2cc(CC(=O)c3ccc(OCC)cc3O)ccc2o1	EBNA-1 inh 28 | EBNA-1 inh conf 30 | ZTA DNA inh trip inactive
COc1ccc(CN2CC(C(=O)N3CCOCC3)CC2=O)cc1 (stereo unspecified)	EBNA-1 inh 47 | EBNA-1 inh conf inactive | ZTA DNA inh trip inactive
COc1cc2[nH]c(=O)n(Cc3ccccc3Cl)c(=O)c2cc1OC	EBNA-1 inh 39 | EBNA-1 inh conf inactive | ZTA DNA inh trip inactive
COc1ccc(C(=O)OCCCN(C)C2CN(Cc3cn(Cc4ccccc4F)nn3)S(=O)(=O)C2)cc1OC (stereo unspecified)	none (no result: PAFAH2 FP inh, ZTA counter, PAFAH1B2 inh, PAFAH1B3 FP inh, EBNA-1 inh)
COc1ccc(NC(=O)c2ccc(C(=O)Nc3ccc(OC)cc3OC)cc2)c(OC)c1	EBNA-1 inh 56 | EBNA-1 inh conf 51 | ZTA DNA inh trip inactive
N#Cc1ccc(C(=O)Nc2cccc(NC(=O)c3ccco3)c2)c(F)c1	none
O=C(NCCc1c[nH]c2ccccc12)OCc1cn(Cc2cc(F)ccc2F)nn1	none (no result: PAFAH2 FP inh, ZTA counter, PAFAH1B2 inh, PAFAH1B3 FP inh, EBNA-1 inh)
O=C(CCCN1C(=O)/C(=C/c2cccs2)SC1=S)NNC(=O)c1ccccc1O	EBNA-1 inh 40 | EBNA-1 inh conf inactive | ZTA DNA inh trip inactive
COC(=O)c1c(NC(=O)c2ccccc2)sc2c1CC(C)(C)OC2	EBNA-1 inh 32 | EBNA-1 inh conf inactive | ZTA DNA inh trip inactive
Cc1ccc(C(=O)Nc2nc3ccc(S(C)(=O)=O)cc3s2)cc1C	EBNA-1 inh 144 | EBNA-1 inh conf 97 | ZTA DNA inh trip inactive
COc1ccc(-c2csc(N3C(=N)SCC3=O)n2)cc1	EBNA-1 inh 44 | EBNA-1 inh conf inactive | ZTA DNA inh trip inactive
Nc1c(C(=O)Nc2ccc3c(c2)OCCO3)nnn1Cc1cccc(Br)c1	EBNA-1 inh 36 | EBNA-1 inh conf 30 | ZTA DNA inh trip inactive
Cc1ccc(S(=O)(=O)N2CCCC(C(=O)Nc3ccc(NC(=O)c4ccccn4)cc3)C2)cc1 (stereo unspecified)	EBNA-1 inh 78 | EBNA-1 inh conf 31 | ZTA DNA inh trip inactive
COc1cccc(/C=C2/SC(=S)N(CC(=O)NNC(=O)c3ccccc3OC)C2=O)c1	none
CC(C)Cn1cc(C(=O)NCc2cccs2)c2c3ccccc3n(C)c2c1=O	EBNA-1 inh 38 | EBNA-1 inh conf inactive | ZTA DNA inh trip inactive

High-throughput results: PubChem BioAssay, The Scripps Research Institute Molecular Screening Center
